ChEMBL document CHEMBL4513146, “CO-ADD screening of Karazin Kharkiv National University (Ukraine) compounds”
Potency and affinity values are given separately.

Experiments:
Staphylococcus aureus = settings: Concentration 32 ug.mL-1;; ASSAY_TEST Inhibition of Bacterial Growth; detection method Absorption (OD600); MEDIA CAMHB; plate type 384well; NBS; CORNING #3640; time 18 hr
Escherichia coli = settings: Concentration 32 ug.mL-1;; ASSAY_TEST Inhibition of Bacterial Growth; detection method Absorption (OD600); MEDIA CAMHB; plate type 384well; NBS; CORNING #3640; time 18 hr

`COc1ccc(N(Cc2ccc(OC)c(F)c2)S(=O)(=O)c2ccc3nncn3c2)cc1` was tested. Which Inhibition (Staphylococcus aureus) did it give?
Its Inhibition is 2.98%.

And the Inhibition (Escherichia coli)?
Its Inhibition is -0.06%.

What does the source list for `COc1cc(NC(=O)Cn2nc3ccc(-c4ccc(C)c(C)c4)nn3c2=O)cc(OC)c1`?
Inhibition (Staphylococcus aureus): 8.96%; Inhibition (Escherichia coli): -5.07%

What does the source list for `Cc1ccc(-c2cc3c4nnc(SCC(=O)Nc5ccccc5Br)n4ccn3n2)cc1`?
Inhibition (Staphylococcus aureus): 1.85%; Inhibition (Escherichia coli): -3.11%

Which results are given for `COc1ccc(-c2cc3c4nnc(SCC(=O)Nc5ccc(C#N)cc5)n4ccn3n2)cc1`?
Inhibition (Staphylococcus aureus): -3.8%; Inhibition (Escherichia coli): -6.47%

What does the source list for `COc1cccc(Sc2nc3ccccc3n3c(=O)n(CC(=O)Nc4ccc(C)cc4)nc23)c1`?
Inhibition (Staphylococcus aureus): 4.18%; Inhibition (Escherichia coli): -1.95%

For `O=C(Cn1nc2c(Oc3ccccc3)nccn2c1=O)Nc1ccccc1F`, which Inhibition (Staphylococcus aureus) is on record?
The Inhibition was 6.14%.

What about the Inhibition (Escherichia coli) of the same compound?
The Inhibition was -2.38%.

What does the source list for `O=C(CSc1nnc2c(=O)n(-c3ccccc3)ccn12)c1ccc(F)cc1`?
Inhibition (Staphylococcus aureus): 16.24%; Inhibition (Escherichia coli): -2%

`O=C(Cn1nc2ccc(-c3ccccc3)nn2c1=O)NC1CCCCC1` was tested. Which Inhibition (Staphylococcus aureus) did it give?
The Inhibition was 8.4%.

What about the Inhibition (Escherichia coli) of the same compound?
The Inhibition was -1.26%.

Which Inhibition (Staphylococcus aureus) does the source give for `COc1ccc(OC)c(NC(=O)Cn2nc3c4cc(-c5ccc(C)c(C)c5)nn4ccn3c2=O)c1` here?
Its Inhibition is 0.06%.

And the Inhibition (Escherichia coli)?
The Inhibition was -4.32%.

How did the Inhibition (Staphylococcus aureus) turn out when `Cc1ccc(C)c(-c2cc3c4nnc(CCC(=O)NCCc5ccc(Cl)cc5)n4ccn3n2)c1` was run?
The Inhibition was 5.83%.

And the Inhibition (Escherichia coli)?
The Inhibition was 3.02%.

Which Inhibition (Staphylococcus aureus) does the source give for `CCc1nnc2c(S(=O)(=O)N(Cc3cccc(C)c3)c3ccc(C(C)C)cc3)cccn12` here?
The Inhibition was 20.56%.

What about the Inhibition (Escherichia coli) of the same compound?
Its Inhibition is -0.18%.

`COc1ccc(-c2noc(Cn3nc4ccc(-c5ccccc5)nn4c3=O)n2)cc1OC` was tested. Which Inhibition (Staphylococcus aureus) did it give?
Its Inhibition is 7.44%.

And the Inhibition (Escherichia coli)?
Its Inhibition is -3.1%.

Which results are given for `Cc1cccc(CN(c2ccc(Cl)cc2)S(=O)(=O)c2cccn3c(C)nnc23)c1`?
Inhibition (Staphylococcus aureus): 13.75%; Inhibition (Escherichia coli): 2.16%

How did the Inhibition (Staphylococcus aureus) turn out when `Cc1ccc(Oc2nccn3c(=O)n(CC(=O)Nc4ccc5c(c4)OCO5)nc23)cc1` was run?
The Inhibition was 6.26%.

What about the Inhibition (Escherichia coli) of the same compound?
Its Inhibition is -6.61%.

For `CC(C)c1nnc2c(=O)n(CC(=O)Nc3ccccc3)c3ccccc3n12`, which Inhibition (Staphylococcus aureus) is on record?
Its Inhibition is 12.53%.

And the Inhibition (Escherichia coli)?
The Inhibition was 4.36%.

With `CCCCn1c(=O)c2sccc2n2c(=O)n(CC(=O)c3cccc(OC)c3)nc12` as the compound, how does the Inhibition (Staphylococcus aureus) read?
Its Inhibition is 9.41%.

And the Inhibition (Escherichia coli)?
The Inhibition was 0.65%.

Which results are given for `O=C(Cn1nc2c(SC3CCCCC3)nccn2c1=O)Nc1ccc(Br)cc1`?
Inhibition (Staphylococcus aureus): 7.56%; Inhibition (Escherichia coli): -4.82%

How did the Inhibition (Staphylococcus aureus) turn out when `CCC(C)NC(=O)Cn1nc2n(Cc3cccs3)c(=O)c3sccc3n2c1=O` (stereo unspecified) was run?
The Inhibition was 3.01%.

And the Inhibition (Escherichia coli)?
The Inhibition was -5.74%.

What does the source list for `COC(=O)c1ccc(NC(=O)CSc2nnc3c4cc(-c5ccc(OC)cc5)nn4ccn23)cc1`?
Inhibition (Staphylococcus aureus): 8.99%; Inhibition (Escherichia coli): 0.03%

Which results are given for `Cc1nnc2c(S(=O)(=O)N(Cc3ccccc3F)c3ccc(C(C)C)cc3)cccn12`?
Inhibition (Staphylococcus aureus): 11.33%; Inhibition (Escherichia coli): -2.7%

Which results are given for `COc1ccccc1-n1ccn2c(SCC#N)nnc2c1=O`?
Inhibition (Staphylococcus aureus): 15.53%; Inhibition (Escherichia coli): 0.38%

Which results are given for `CCCNC(=O)CSc1nnc2c(=O)n(-c3ccc(F)cc3)ccn12`?
Inhibition (Staphylococcus aureus): -5.35%; Inhibition (Escherichia coli): -1%

`Cn1c(=O)c2ccc(C(=O)NC3CCCC3)cc2n2c(SCC(=O)Nc3cc(F)ccc3F)nnc12` was tested. Which Inhibition (Staphylococcus aureus) did it give?
Its Inhibition is 8.34%.

What about the Inhibition (Escherichia coli) of the same compound?
Its Inhibition is -3.62%.

For `CC(C)Cn1c(=O)c2sccc2n2c(=O)n(Cc3cccc(Br)c3)nc12`, which Inhibition (Staphylococcus aureus) is on record?
Its Inhibition is 8.88%.

And the Inhibition (Escherichia coli)?
Its Inhibition is -2.43%.

What does the source list for `CCc1ccccc1NC(=O)Cn1nc2cc(C)nc(Nc3ccc(F)cc3)n2c1=O`?
Inhibition (Staphylococcus aureus): 8.34%; Inhibition (Escherichia coli): -2.85%

Which Inhibition (Staphylococcus aureus) does the source give for `CCc1nnc2c(S(=O)(=O)N(Cc3ccc(OC)c(F)c3)c3ccccc3)cccn12` here?
The Inhibition was 14.47%.

What about the Inhibition (Escherichia coli) of the same compound?
The Inhibition was 1.05%.

What does the source list for `CCCCc1ccc(NC(=O)Cn2nc3c(SC4CCCCC4)nccn3c2=O)cc1`?
Inhibition (Staphylococcus aureus): -1.79%; Inhibition (Escherichia coli): -6.08%

What does the source list for `CSc1cccc(NC(=O)Cn2nc3ccc(SC4CCCCC4)nn3c2=O)c1`?
Inhibition (Staphylococcus aureus): -9.19%; Inhibition (Escherichia coli): -2.76%

`CCOc1ccc(-n2ccn3c(SCC(=O)c4ccc(C)cc4C)nnc3c2=O)cc1` was tested. Which Inhibition (Staphylococcus aureus) did it give?
The Inhibition was 6.78%.

And the Inhibition (Escherichia coli)?
Its Inhibition is -6.14%.

Which Inhibition (Staphylococcus aureus) does the source give for `Cc1ccc(C)c(CSc2nnc3c(=O)n(-c4ccc(F)c(F)c4)ccn23)c1` here?
Its Inhibition is 21.94%.

What about the Inhibition (Escherichia coli) of the same compound?
The Inhibition was -0.2%.

Which Inhibition (Staphylococcus aureus) does the source give for `CCc1nnc2c(SCC(=O)Nc3ccccc3Br)nc3ccccc3n12` here?
Its Inhibition is 10.46%.

What about the Inhibition (Escherichia coli) of the same compound?
The Inhibition was 0.26%.

For `COc1ccccc1N1CCN(C(=O)CSc2nc3ccccc3n3c(C(C)C)nnc23)CC1`, which Inhibition (Staphylococcus aureus) is on record?
The Inhibition was 1.01%.

And the Inhibition (Escherichia coli)?
The Inhibition was 3.41%.

With `Cc1ccc(-n2ccn3c(=O)n(Cc4ccc(F)cc4)nc3c2=O)cc1C` as the compound, how does the Inhibition (Staphylococcus aureus) read?
The Inhibition was 10.94%.

And the Inhibition (Escherichia coli)?
The Inhibition was -2.15%.
